From PubChem BioAssay AID1159580 (chemical genetic matrix, 2015)
Where “and” joins values, the source holds several entries; their conditions need not be identical. Equal entries are not always repeated. Hit rate of the full screen: of about 5,500 compounds, about 2,000 (36%) were called active. About 18% were inconclusive and are not listed. No stated cut-off is given here; in the data, active means normalized growth mostly below about 0.91 (no sharp cut-off); inconclusive means no clear call, values can overlap the other calls; inactive means mostly above about 0.92. Some of the results follow.

Test: chemical genetic growth profiling, strain panel (AID 1159580);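 further: tested at 20 µM; growth read once vehicle control cultures reached saturation at 30 °C; 1 = growth at the plate median or of vehicle wells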
Details: S. cerevisiae deletion strains, growth OD

Measured: normalized growth

COc1cc(/C=C/C(=O)O)cc(OC)c1OC
inactive: locus YAL021C, strain ccr4, stronger effect = lower value 0.979 | locus YAL026C, strain drs2, stronger effect = lower value 0.999 | locus YAL030W, strain snc1, stronger effect = lower value 0.988 | locus YBL061C, strain skt5, stronger effect = lower value 0.993 | locus YBR009C, strain hhf1, stronger effect = lower value 1.02 | locus YBR021W, strain FUR4, stronger effect = lower value 0.998 | locus YBR023C, strain chs3, stronger effect = lower value 0.993 | locus YBR171W, strain sec66, stronger effect = lower value 1 | locus YBR229C, strain ROT2, stronger effect = lower value 1.01 | locus YBR231C, strain swc5, stronger effect = lower value 0.941 | locus YBR279W, strain paf1, stronger effect = lower value 0.973 | locus YCL011C, strain gbp2, stronger effect = lower value 0.99 | locus YCL016C, strain dcc1, stronger effect = lower value 0.994 | locus YCL029C, strain bik1, stronger effect = lower value 1.01 | locus YCL061C, strain MRC1, stronger effect = lower value 1 | locus YCL069W, strain vba3, stronger effect = lower value 0.992 | locus YCR088W, strain abp1, stronger effect = lower value 0.989 | locus YDL005C, strain med2, stronger effect = lower value 0.979 | locus YDL035C, strain GPR1, stronger effect = lower value 1.01 | locus YDL040C, strain nat1, stronger effect = lower value 0.99 | locus YDL074C, strain BRE1, stronger effect = lower value 1.02 | locus YDL101C, strain DUN1, stronger effect = lower value 1.01 | locus YDL134C, strain PPH21, stronger effect = lower value 1.02 | locus YDL185W, strain tfp1, stronger effect = lower value 1.01 | locus YDL192W, strain arf1, stronger effect = lower value 1.01 | locus YDR001C, strain nth1, stronger effect = lower value 0.985 | locus YDR069C, strain doa4, stronger effect = lower value 0.991 | locus YDR101C, strain arx1, stronger effect = lower value 1.01 | locus YDR137W, strain rgp1, stronger effect = lower value 1 | locus YDR159W, strain sac3, stronger effect = lower value 0.986 | locus YDR162C, strain NBP2, stronger effect = lower value 1.03 | locus YDR195W, strain ref2 0.99 | locus YDR297W, strain sur2, stronger effect = lower value 1 | locus YDR318W, strain mcm21, stronger effect = lower value 1.01 | locus YDR334W, strain swr1, stronger effect = lower value 0.987 | locus YDR335W, strain msn5, stronger effect = lower value 0.987 | locus YDR388W, stronger effect = lower value 1.01 | locus YDR392W, strain spt3, stronger effect = lower value 0.946 | locus YDR502C, strain sam2, stronger effect = lower value 0.991 | locus YEL003W, strain gim4, stronger effect = lower value 0.994 | locus YEL037C, strain rad23, stronger effect = lower value 0.984 | locus YEL061C, strain CIN8 (second series), stronger effect = lower value 0.99 | locus YEL061C, strain CIN8, stronger effect = lower value 1.01 | locus YER015W, strain faa2, stronger effect = lower value 0.975 | locus YER016W, strain bim1, stronger effect = lower value 0.99 | locus YER110C, stronger effect = lower value 1.03 | locus YER111C, strain swi4, stronger effect = lower value 0.984 | locus YER155C, strain BEM2 (second series), stronger effect = lower value 1.01 | locus YER155C, strain BEM2, stronger effect = lower value 1.01 | locus YER167W, strain BCK2, stronger effect = lower value 1.01 | locus YFR010W, strain ubp6, stronger effect = lower value 0.988 | locus YGL078C, strain dbp3, stronger effect = lower value 1.02 | locus YGL086W, strain mad1, stronger effect = lower value 0.997 | locus YGL167C, strain pmr1, stronger effect = lower value 0.982 | locus YGL173C, strain kem1, stronger effect = lower value 0.985 | locus YGL227W, strain vid30, stronger effect = lower value 0.997 | locus YGL240W, strain doc1, stronger effect = lower value 1 | locus YGL248W, strain PDE1, stronger effect = lower value 1.02 | locus YGL253W, strain hxk2, stronger effect = lower value 0.993 | locus YGR078C, strain PAC10, stronger effect = lower value 1.01 | locus YGR135W, strain pre9, stronger effect = lower value 1.02 | locus YGR252W, strain gcn5, stronger effect = lower value 1.02 | locus YHR013C, strain ard1, stronger effect = lower value 0.967 | locus YHR027C, strain rpn1, stronger effect = lower value 1 | locus YHR030C, strain SLT2, stronger effect = lower value 1 and 1.01 | locus YHR079C, strain IRE1 (second series), stronger effect = lower value 1.03 | locus YHR079C, strain IRE1, stronger effect = lower value 1 | locus YHR094C, strain hxt1, stronger effect = lower value 1.02 | locus YHR129C, strain ARP1, stronger effect = lower value 1.01 | locus YHR142W, strain chs7, stronger effect = lower value 0.986 | locus YHR200W, strain rpn10, stronger effect = lower value 1.02 | locus YIL066C, strain RNR3, stronger effect = lower value 1.01 | locus YIL073C, strain SPO22, stronger effect = lower value 1.08 | locus YIL125W, strain kgd1, stronger effect = lower value 1.01 | locus YIR030C, strain dcg1, stronger effect = lower value 1.02 | locus YJL092W, strain hpr5, stronger effect = lower value 0.991 | locus YJL095W, strain BCK1 (second series), stronger effect = lower value 0.994 | locus YJL095W, strain BCK1, stronger effect = lower value 1.01 and 1.03 | locus YJL115W, strain asf1, stronger effect = lower value 0.976 | locus YJL129C, strain trk1, stronger effect = lower value 0.971 | locus YJL134W, strain LCB3, stronger effect = lower value 1 | locus YJL154C, strain vps35, stronger effect = lower value 0.992 | locus YJL164C, strain tpk1, stronger effect = lower value 0.987 | locus YJL166W, strain qcr8, stronger effect = lower value 0.994 | locus YJL168C, strain set2, stronger effect = lower value 1.01 | locus YJL187C, strain SWE1 (second series), stronger effect = lower value 1.01 | locus YJL187C, strain SWE1, stronger effect = lower value 0.991
